We go through 15 compounds from PubChem BioAssay (EPA / NIEHS).

Molecules are shown by their SMILES. The source made the active and inactive calls. How the source made its calls: active means hit-call score of the fitted dose curve at least 0.9, where 1 is the maximum; inactive means score below 0.9.

Details in all cases: mRNA level, 48 h; actives raise or lower the signal
Read-out in assay [1]: adenosine kinase (ADK) gene, ADK (gene 132)
The assay can be described thus: LTEA_HepaRG_ADK: Life Technologies and Expression Analysis (LTEA) Assay for adenosine kinase (ADK) gene using HepaRG (AID 2283471). Put shortly: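 ADK expression quantified by qRT-PCR, normalised to three housekeeping genes, after 48 h exposure of HepaRG cells to eight concentrations (top 100 uM, half-log steps, duplicate, 0.5% DMSO). Up- or down-regulation fitted relative to vehicle.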

Read-out in assay [2]: Alpha-fetoprotein (AFP) gene, AFP (gene 174)
The assay can be described thus: LTEA_HepaRG_AFP: Life Technologies and Expression Analysis (LTEA) Assay for Alpha-fetoprotein (AFP) gene using HepaRG (AID 2283472). In short, it runs like this:
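qRT-PCR (Fluidigm TaqMan) readout of AFP transcript, normalized to three housekeeping genes, fitted bidirectionally against 0.5% DMSO baseline. HepaRG cells received chemicals for 48 h in serum-free induction medium, top concentration 100 uM, half-log steps.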

Read-out in the next assay: BCL2L11 (gene 10018)
Description: LTEA_HepaRG_BCL2L11: Life Technologies and Expression Analysis (LTEA) Assay for Bcl-2 (BCL2L11) gene using HepaRG (AID 2283473). Put shortly:
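HepaRG, 48 h exposure, 8-pt half-log series from 100 uM in 0.5% DMSO, duplicates; qRT-PCR (Fluidigm TaqMan) for BCL2L11, housekeeping-normalized; bidirectional curve fit relative to DMSO baseline.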

Read-out in assay [3]: Apolipoprotein A-V (APOA5) gene, APOA5 (gene 116519)
Description: LTEA_HepaRG_APOA5: Life Technologies and Expression Analysis (LTEA) Assay for Apolipoprotein A-V (APOA5) gene using HepaRG (AID 2283474). In short, it runs like this: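 HepaRG, 48 h chemical exposure in serum-free induction medium, 8-pt half-log series (top 100 uM), 0.5% DMSO vehicle, duplicates. Readout: APOA5 mRNA by qRT-PCR, housekeeping-normalized; bidirectional fit vs DMSO baseline.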

Read-out in assay [4]: Apoptosis regulator Bcl-2 (Homo sapiens) (UniProt P10415)
The assay can be described thus: LTEA_HepaRG_BCL2: Life Technologies and Expression Analysis (LTEA) Assay for Bcl-2 gene using HepaRG (AID 2283475). In short, it runs like this:
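qRT-PCR read-out (Fluidigm TaqMan) of BCL2 transcript, normalised to three housekeeping genes, after 48 h chemical exposure of HepaRG cells; 8-point half-log series, top 100 uM, 0.5% DMSO vehicle. Gain or loss of signal fitted relative to DMSO baseline.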

Read-out in assay [5]: Bcl-2 (BID) gene, BID (gene 637)
The assay can be described thus: LTEA_HepaRG_BID: Life Technologies and Expression Analysis (LTEA) Assay for Bcl-2 (BID) gene using HepaRG (AID 2283476). In short, it runs like this:
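HepaRG, 48 h exposure, 8-pt half-log series, top 100 uM, 0.5% DMSO vehicle, duplicates. Readout: BID mRNA by TaqMan qRT-PCR; housekeeping-normalized; bidirectional curve fit vs DMSO baseline.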

Read-out in the next assay: Caspase-3 (Homo sapiens) (UniProt P42574)
Description: LTEA_HepaRG_CASP3: Life Technologies and Expression Analysis (LTEA) Assay for cysteine-aspartic acid protease (CASP3) using HepaRG (AID 2283477). Put shortly:
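HepaRG, 48 h exposure, 8 conc. (top 100 uM, half-log steps, duplicate), 0.5% DMSO vehicle; qRT-PCR of CASP3 transcript, housekeeping-normalised (ACTB/GAPDH/POLR2A); bidirectional curve fit vs DMSO baseline.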

Read-out in assay [6]: Cytochrome P450 (CYP24A1), CYP24A1 (gene 1591)
Description: LTEA_HepaRG_CYP24A1: Life Technologies and Expression Analysis (LTEA) Assay for Cytochrome P450 (CYP24A1) using HepaRG (AID 2283478). Put shortly: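 qRT-PCR read-out: CYP24A1 transcript levels normalized to three housekeeping genes, bidirectional curve fits against 0.5% DMSO baseline. Human HepaRG cells treated 48 h with chemicals at eight concentrations from 100 uM in half-log steps.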

Read-out in assay [7]: Cytochrome P450 (CYP1A2), CYP1A2 (gene 1544)
The assay can be described thus: LTEA_HepaRG_CYP1A2: Life Technologies and Expression Analysis (LTEA) Assay for Cytochrome P450 (CYP1A2) using HepaRG (AID 2283479). Put shortly:
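HepaRG, 48 h exposure, top 100 uM, half-log 8-pt, 0.5% DMSO vehicle, duplicates. Readout: TaqMan qRT-PCR of CYP1A2 mRNA, housekeeping-normalized (ACTB/GAPDH/POLR2A). Gain/loss fit relative to DMSO baseline.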

Read-out in assay [8]: cysteine-aspartic acid protease (CASP8), CASP8 (gene 841)
Description: LTEA_HepaRG_CASP8: Life Technologies and Expression Analysis (LTEA) Assay for cysteine-aspartic acid protease (CASP8) using HepaRG (AID 2283480). In short, it runs like this: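 Concentration-response in duplicate up to 100 uM (half-log steps, 0.5% DMSO) on differentiated HepaRG cultures for 48 h. Expression change of CASP8 mRNA is determined by TaqMan qRT-PCR with housekeeping-gene normalization.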

Chain of Caspase-3 (Homo sapiens) (P42574 whole entry, looked up): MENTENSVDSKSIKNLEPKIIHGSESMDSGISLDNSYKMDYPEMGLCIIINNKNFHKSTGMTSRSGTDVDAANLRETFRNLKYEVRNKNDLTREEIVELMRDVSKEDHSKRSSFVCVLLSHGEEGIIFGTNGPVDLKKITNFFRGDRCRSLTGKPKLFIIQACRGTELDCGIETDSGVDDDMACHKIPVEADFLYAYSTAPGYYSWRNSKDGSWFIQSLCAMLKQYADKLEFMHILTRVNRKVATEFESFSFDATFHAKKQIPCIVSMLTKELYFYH
Chain of Apoptosis regulator Bcl-2 (Homo sapiens) (P10415 whole entry, looked up): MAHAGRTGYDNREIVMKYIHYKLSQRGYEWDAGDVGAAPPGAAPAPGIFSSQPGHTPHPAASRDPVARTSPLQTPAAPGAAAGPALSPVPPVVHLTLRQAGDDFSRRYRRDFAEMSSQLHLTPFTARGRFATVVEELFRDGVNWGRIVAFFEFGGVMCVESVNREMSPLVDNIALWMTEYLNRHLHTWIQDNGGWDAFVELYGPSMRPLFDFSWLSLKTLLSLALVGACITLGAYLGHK

Turning to `ClCCOCCCl`, the call (in [1]; in [2]; in the assay with BCL2L11 (gene 10018); in assay [3]; in [4]; in assay [5]) was inactive. In addition, the outcome (with Caspase-3 (Homo sapiens); in assay [6]; in [7]; in [8]) was inactive.

As usually defined, the AC50 is the concentration at which the activity in the assay is half-maximal. For the compound `c1ccc(N=Nc2ccccc2)cc1`, the call (in assay [1]; in assay [2]; with BCL2L11 (gene 10018); in assay [3]; in assay [4]; in assay [5]) was inactive. Besides, the call (with Caspase-3 (Homo sapiens); in assay [8]) was inactive. The AC50 in assay [7] was 50 µM (active).

For the compound `Cc1cccc(N)c1N`, the outcome (in assay [1]; in [4]; in assay [5]; in the assay with Caspase-3 (Homo sapiens); in [8]) was inactive. Also, the AC50 was 81.5 µM (active) in assay [2], 9.92 µM (active) with BCL2L11 (gene 10018), 37.6 µM (active) in assay [3] and 8.42 µM (active) in assay [7].

On to `Cn1cc(-c2ccccc2)c(=O)c(-c2cccc(C(F)(F)F)c2)c1`, for which the compound was classed as inactive (in assay [1]; in [2]; in the assay with BCL2L11 (gene 10018); in [3]; in assay [4]; in assay [5]). The outcome (with Caspase-3 (Homo sapiens); in assay [8]) was inactive. Further, the AC50 in assay [7] is 87.5 µM (active).

As for `CCCCCCCCCCCCCN1CC(C)OC(C)C1` (stereo not drawn), the compound was called inactive (in [1]; in assay [2]; with BCL2L11 (gene 10018); in assay [3]; in assay [4]; in assay [5]). Further, the compound was classed as inactive (in the assay with Caspase-3 (Homo sapiens); in assay [8]). The concentration at half-maximal activity (AC50) in assay [7] was 50 µM (active).

As for `N#CC(Br)(Br)C(N)=O`, the outcome (in assay [1]; in [2]; with BCL2L11 (gene 10018); in assay [3]; in assay [4]; in assay [5]) was inactive. Further, the outcome (in the assay with Caspase-3 (Homo sapiens); in [7]; in [8]) was inactive.

Regarding `CCC(C)c1ccc(O)cc1` (stereo not drawn), the compound was classed as inactive (in [1]; in assay [2]; with BCL2L11 (gene 10018); in assay [3]; in [4]; in assay [5]). For the same compound, the result (in the assay with Caspase-3 (Homo sapiens); in [7]; in assay [8]) was inactive.

With `Nc1ccc(Cc2ccc(N)cc2)cc1`, the result (in assay [1]; in assay [2]; with BCL2L11 (gene 10018); in [3]; in [4]; in [5]) was inactive. The outcome (with Caspase-3 (Homo sapiens); in assay [8]) was inactive. Further, the AC50 in assay [7] is 31.3 µM (active).

As to `CC(C)(C)OOC(C)(C)CCC(C)(C)OOC(C)(C)C`, the outcome (in [1]; in assay [2]; in the assay with BCL2L11 (gene 10018); in [3]; in assay [4]; in [6]) was inactive. Further, in [7], the result was inactive.

Take `CN(C)c1ccccc1`: the outcome (in [1]; in assay [2]; with BCL2L11 (gene 10018); in [3]; in assay [4]; in assay [5]) was inactive. Also, the result (with Caspase-3 (Homo sapiens); in [7]; in assay [8]) was inactive.

As for `CCCCCCCCn1sccc1=O`, the call (in assay [1]; in the assay with BCL2L11 (gene 10018); in assay [4]; in [5]; with Caspase-3 (Homo sapiens); in assay [7]) was inactive. Also, the compound was classed as inactive in [8]. Besides, the figures for the AC50 in assay [2] and in assay [3] were 79.5 µM (active) and 82.9 µM (active), respectively.

As for `Cc1cc(N=Nc2ccccc2C)ccc1N`, the AC50 is 4.93 µM (active) in [1]; 4.69 µM (active) in [2]; 3.13 µM (active) with BCL2L11 (gene 10018); 2.97 µM (active) in assay [3]; 78 µM (active) in assay [4]; 31.4 µM (active) in assay [7]. For the same compound, the result (with Caspase-3 (Homo sapiens); in assay [8]) was inactive.

As for `CCC12COCN1COC2`, the compound was called inactive (in [1]; in assay [2]; in the assay with BCL2L11 (gene 10018); in [3]; in assay [4]; in [5]). Besides, the compound was classed as inactive (in the assay with Caspase-3 (Homo sapiens); in assay [7]; in assay [8]).

Consider `CN(C)c1ccc(C(=O)c2ccc(N(C)C)cc2)cc1`, for which the outcome (in assay [1]; in the assay with BCL2L11 (gene 10018); in [3]; in assay [5]; with Caspase-3 (Homo sapiens); in assay [8]) was inactive. Besides, the results for the AC50 in [2], in assay [4] and in assay [7] were 50 µM (active), 8.06 µM (active) and 12.1 µM (active), respectively.

As for `N#CC(Br)Br`, the outcome (in assay [1]; in [2]; with BCL2L11 (gene 10018); in assay [3]; in assay [4]; in assay [5]) was inactive. The compound was classed as inactive (with Caspase-3 (Homo sapiens); in assay [7]; in assay [8]).
